Assay results from PubChem BioAssay AID1159580 (chemical genetic matrix, 2015).
Among all 5,500 compounds or so, about 2,000 (36%) were called active. Inconclusive results (about 18%) are left out. No stated cut-off is given here; in the data, active means normalized growth mostly below about 0.91 (no sharp cut-off); inconclusive means no clear call, values can overlap the other calls; inactive means mostly above about 0.92. The list shows a part of the results.

Assay: chemical genetic growth profiling, strain panel (AID 1159580);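 further: tested at 20 µM; growth read once vehicle control cultures reached saturation at 30 °C; 1 = growth at the plate median or of vehicle wells; lower values mean less growth of the strain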
Settings: growth OD

Measured: normalized growth

CN1C2CCC1CC(OC(c1ccccc1)c1ccccc1)C2 (stereo not given)
active: S. cerevisiae deletion strains, locus YJR075W, strain HOC1, hits give low values 0.847 | S. cerevisiae deletion strains, locus YLR330W, strain CHS5, hits give low values 0.809 | S. cerevisiae deletion strains, locus YLR418C, strain cdc73, hits give low values 0.814 | S. cerevisiae deletion strains, locus YNL233W, strain BNI4, hits give low values 0.766 | S. cerevisiae deletion strains, locus YOR184W, strain ser1, hits give low values 0.774 | S. cerevisiae strains, strain wild type, hits give low values 0.882
inactive: S. cerevisiae deletion strains, locus YJR043C, strain POL32, hits give low values 0.95 | S. cerevisiae deletion strains, locus YKL009W, strain mrt4, hits give low values 0.918 | S. cerevisiae deletion strains, locus YKL068W, hits give low values 0.986 | S. cerevisiae deletion strains, locus YKL085W, strain MDH1 (second series), hits give low values 0.978 | S. cerevisiae deletion strains, locus YKL085W, strain MDH1, hits give low values 0.978 | S. cerevisiae deletion strains, locus YKL160W, strain elf1, hits give low values 1 | S. cerevisiae deletion strains, locus YKR001C, strain vps1, hits give low values 0.926 | S. cerevisiae deletion strains, locus YKR026C, strain gcn3, hits give low values 0.972 | S. cerevisiae deletion strains, locus YKR091W, strain srl3, hits give low values 0.971 | S. cerevisiae deletion strains, locus YLL001W, strain dnm1, hits give low values 1.01 | S. cerevisiae deletion strains, locus YLL026W, hits give low values 0.991 | S. cerevisiae deletion strains, locus YLL041C, strain sdh2, hits give low values 0.995 | S. cerevisiae deletion strains, locus YLR027C, strain aat2, hits give low values 0.989 | S. cerevisiae deletion strains, locus YLR039C, strain RIC1, hits give low values 0.795 | S. cerevisiae deletion strains, locus YLR058C, strain SHM2, hits give low values 0.91 | S. cerevisiae deletion strains, locus YLR102C, strain apc9, hits give low values 0.996 | S. cerevisiae deletion strains, locus YLR221C, strain rsa3, hits give low values 0.985 | S. cerevisiae deletion strains, locus YLR258W, strain gsy2, hits give low values 0.982 | S. cerevisiae deletion strains, locus YLR262C, strain YPT6 (second series), hits give low values 1.04 | S. cerevisiae deletion strains, locus YLR262C, strain YPT6, hits give low values 0.647 | S. cerevisiae deletion strains, locus YLR268W, strain sec22, hits give low values 0.96 | S. cerevisiae deletion strains, locus YLR320W, strain mms22, hits give low values 0.951 | S. cerevisiae deletion strains, locus YLR342W, strain FKS1 (second series), hits give low values 0.842 | S. cerevisiae deletion strains, locus YLR342W, strain FKS1, hits give low values 0.997 | S. cerevisiae deletion strains, locus YLR357W, strain rsc2, hits give low values 0.958 | S. cerevisiae deletion strains, locus YLR370C, strain arc18, hits give low values 0.987 | S. cerevisiae deletion strains, locus YLR371W, strain rom2, hits give low values 0.969 | S. cerevisiae deletion strains, locus YLR384C, strain iki3, hits give low values 0.999 | S. cerevisiae deletion strains, locus YML016C, strain PPZ1, hits give low values 0.981 | S. cerevisiae deletion strains, locus YML032C, strain rad52, hits give low values 0.979 | S. cerevisiae deletion strains, locus YML120C, strain ndi1, hits give low values 0.985 | S. cerevisiae deletion strains, locus YML124C, strain tub3, hits give low values 0.993 | S. cerevisiae deletion strains, locus YMR058W, strain fet3, hits give low values 0.978 | S. cerevisiae deletion strains, locus YMR078C, strain ctf18, hits give low values 0.954 | S. cerevisiae deletion strains, locus YMR125W, strain sto1, hits give low values 0.963 | S. cerevisiae deletion strains, locus YMR129W, hits give low values 0.984 | S. cerevisiae deletion strains, locus YMR205C, strain PFK2, hits give low values 0.969 | S. cerevisiae deletion strains, locus YMR223W, strain ubp8, hits give low values 0.948 | S. cerevisiae deletion strains, locus YMR231W, strain pep5, hits give low values 1 | S. cerevisiae deletion strains, locus YMR263W, strain SAP30, hits give low values 1 | S. cerevisiae deletion strains, locus YMR307W, strain GAS1, hits give low values 0.807 | S. cerevisiae deletion strains, locus YNL067W, strain RPL9B, hits give low values 0.898 | S. cerevisiae deletion strains, locus YNL071W, strain lat1, hits give low values 0.964 | S. cerevisiae deletion strains, locus YNL128W, strain TEP1, hits give low values 0.925 | S. cerevisiae deletion strains, locus YNL175C, strain NOP13, hits give low values 1.03 | S. cerevisiae deletion strains, locus YNL197C, strain WHI3, hits give low values 1.03 | S. cerevisiae deletion strains, locus YNL209W, strain ssb2, hits give low values 0.981 | S. cerevisiae deletion strains, locus YNL224C, strain SQS1, hits give low values 1.01 | S. cerevisiae deletion strains, locus YNL248C, strain rpa49, hits give low values 0.969 | S. cerevisiae deletion strains, locus YNL250W, strain rad50, hits give low values 0.971 | S. cerevisiae deletion strains, locus YNL271C, strain bni1, hits give low values 0.967 | S. cerevisiae deletion strains, locus YNL298W, strain CLA4, hits give low values 0.95 | S. cerevisiae deletion strains, locus YNL307C, strain MCK1, hits give low values 0.91 | S. cerevisiae deletion strains, locus YNL322C, strain KRE1 (second series), hits give low values 0.98 | S. cerevisiae deletion strains, locus YNL322C, strain KRE1, hits give low values 0.973 | S. cerevisiae deletion strains, locus YNR049C, strain mso1, hits give low values 0.984 | S. cerevisiae deletion strains, locus YNR052C, strain pop2, hits give low values 0.972 | S. cerevisiae deletion strains, locus YOL006C, strain TOP1, hits give low values 0.597 | S. cerevisiae deletion strains, locus YOL012C, strain htz1 1 | S. cerevisiae deletion strains, locus YOL147C, strain pex11, hits give low values 0.985 | S. cerevisiae deletion strains, locus YOR001W, strain rrp6, hits give low values 0.99 | S. cerevisiae deletion strains, locus YOR061W, strain CKA2, hits give low values 0.979 | S. cerevisiae deletion strains, locus YOR069W, strain VPS5, hits give low values 0.971 | S. cerevisiae deletion strains, locus YOR070C, strain gyp1, hits give low values 0.989 | S. cerevisiae deletion strains, locus YOR080W, strain dia2, hits give low values 0.989 | S. cerevisiae deletion strains, locus YOR083W, strain WHI5 (second series), hits give low values 0.998 | S. cerevisiae deletion strains, locus YOR083W, strain WHI5, hits give low values 0.998 | S. cerevisiae deletion strains, locus YOR106W, strain vam3, hits give low values 1 | S. cerevisiae deletion strains, locus YOR136W, strain idh2, hits give low values 0.972 | S. cerevisiae deletion strains, locus YOR144C, strain elg1, hits give low values 0.993 | S. cerevisiae deletion strains, locus YOR265W, strain rbl2, hits give low values 0.988 | S. cerevisiae deletion strains, locus YOR270C, strain vph1, hits give low values 0.943 | S. cerevisiae deletion strains, locus YOR290C, strain snf2, hits give low values 0.967 | S. cerevisiae deletion strains, locus YOR316C, strain cot1, hits give low values 0.986 | S. cerevisiae deletion strains, locus YPL051W, strain arl3, hits give low values 0.995 | S. cerevisiae deletion strains, locus YPL078C, strain atp4, hits give low values 0.998 | S. cerevisiae deletion strains, locus YPL106C, strain sse1, hits give low values 0.912 | S. cerevisiae deletion strains, locus YPL240C, strain hsp82, hits give low values 0.995 | S. cerevisiae deletion strains, locus YPL241C, strain CIN2, hits give low values 0.999 | S. cerevisiae deletion strains, locus YPR119W, strain clb2, hits give low values 0.973 | S. cerevisiae deletion strains, locus YPR141C, strain kar3, hits give low values 0.966 | S. cerevisiae deletion strains, locus YPR163C, strain tif3, hits give low values 0.952 | S. cerevisiae deletion strains, locus YPR167C, strain met16, hits give low values 0.965 | S. cerevisiae deletion strains, strain wtn01, hits give low values 0.977
